In ChEMBL document CHEMBL1961873, “Compounds: GSK PKIS; Assays: Nanosyn kinase panel” (2012):

Tests used:
[1] = molecular target: Dual specificity protein kinase CLK3 (Homo sapiens) (UniProt P49761); settings: at 1 µM;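 also: each value is the mean inhibition of CLK3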
[2] = molecular target: Dual specificity tyrosine-phosphorylation-regulated kinase 1A (Homo sapiens) (UniProt Q13627); settings: at 0.1 µM
[3] = molecular target: Dual specificity tyrosine-phosphorylation-regulated kinase 1A (Homo sapiens) (UniProt Q13627); settings: at 1 µM
[4] = molecular target: Dual specificity tyrosine-phosphorylation-regulated kinase 1B (Homo sapiens) (UniProt Q9Y463); settings: at 0.1 µM
Dual specificity tyrosine-phosphorylation-regulated kinase 1B (Homo sapiens), sequence (Q9Y463 whole entry, looked up): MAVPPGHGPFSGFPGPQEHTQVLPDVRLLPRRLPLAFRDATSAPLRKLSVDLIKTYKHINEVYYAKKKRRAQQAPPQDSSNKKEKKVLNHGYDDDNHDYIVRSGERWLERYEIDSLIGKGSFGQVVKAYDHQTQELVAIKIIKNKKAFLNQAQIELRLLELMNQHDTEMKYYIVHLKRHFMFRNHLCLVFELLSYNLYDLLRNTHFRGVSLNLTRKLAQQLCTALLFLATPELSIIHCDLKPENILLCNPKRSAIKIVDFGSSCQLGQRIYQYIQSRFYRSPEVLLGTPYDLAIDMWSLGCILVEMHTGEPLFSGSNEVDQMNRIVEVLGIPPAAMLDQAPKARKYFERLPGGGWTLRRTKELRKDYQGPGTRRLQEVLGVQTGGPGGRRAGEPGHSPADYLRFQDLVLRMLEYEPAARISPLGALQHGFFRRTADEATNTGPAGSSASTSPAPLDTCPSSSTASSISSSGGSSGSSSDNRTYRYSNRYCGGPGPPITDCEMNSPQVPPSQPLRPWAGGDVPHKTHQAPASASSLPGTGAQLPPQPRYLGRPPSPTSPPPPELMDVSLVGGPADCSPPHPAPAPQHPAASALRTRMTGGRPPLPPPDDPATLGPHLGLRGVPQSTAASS

[5] = molecular target: Dual specificity tyrosine-phosphorylation-regulated kinase 1B (Homo sapiens) (UniProt Q9Y463); settings: at 1 µM
[6] = molecular target: T1, Dual specificity tyrosine-phosphorylation-regulated kinase 2 (Homo sapiens) (UniProt Q92630); settings: at 0.1 µM
T1 sequence (whole entry): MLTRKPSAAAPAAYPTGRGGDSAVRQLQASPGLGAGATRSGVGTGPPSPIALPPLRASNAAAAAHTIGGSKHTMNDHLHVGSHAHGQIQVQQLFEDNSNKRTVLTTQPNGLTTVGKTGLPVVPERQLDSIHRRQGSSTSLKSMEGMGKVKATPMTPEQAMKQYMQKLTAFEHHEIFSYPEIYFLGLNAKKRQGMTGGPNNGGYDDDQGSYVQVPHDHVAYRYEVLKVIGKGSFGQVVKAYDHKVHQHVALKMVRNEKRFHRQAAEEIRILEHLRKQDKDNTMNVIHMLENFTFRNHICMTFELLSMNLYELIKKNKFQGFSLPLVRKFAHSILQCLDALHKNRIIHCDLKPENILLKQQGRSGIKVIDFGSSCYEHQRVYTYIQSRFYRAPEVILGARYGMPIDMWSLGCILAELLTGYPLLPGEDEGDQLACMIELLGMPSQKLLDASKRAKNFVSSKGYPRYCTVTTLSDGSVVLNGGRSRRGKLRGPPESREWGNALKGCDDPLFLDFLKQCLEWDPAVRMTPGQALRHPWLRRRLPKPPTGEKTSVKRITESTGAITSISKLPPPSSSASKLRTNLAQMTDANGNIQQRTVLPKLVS

[7] = molecular target: T1, Dual specificity tyrosine-phosphorylation-regulated kinase 2 (Homo sapiens); settings: at 1 µM
[8] = molecular target: Glycogen synthase kinase-3 alpha (Homo sapiens) (UniProt P49840); settings: at 0.1 µM
Glycogen synthase kinase-3 alpha (Homo sapiens), sequence (P49840 2-483 limits assumed): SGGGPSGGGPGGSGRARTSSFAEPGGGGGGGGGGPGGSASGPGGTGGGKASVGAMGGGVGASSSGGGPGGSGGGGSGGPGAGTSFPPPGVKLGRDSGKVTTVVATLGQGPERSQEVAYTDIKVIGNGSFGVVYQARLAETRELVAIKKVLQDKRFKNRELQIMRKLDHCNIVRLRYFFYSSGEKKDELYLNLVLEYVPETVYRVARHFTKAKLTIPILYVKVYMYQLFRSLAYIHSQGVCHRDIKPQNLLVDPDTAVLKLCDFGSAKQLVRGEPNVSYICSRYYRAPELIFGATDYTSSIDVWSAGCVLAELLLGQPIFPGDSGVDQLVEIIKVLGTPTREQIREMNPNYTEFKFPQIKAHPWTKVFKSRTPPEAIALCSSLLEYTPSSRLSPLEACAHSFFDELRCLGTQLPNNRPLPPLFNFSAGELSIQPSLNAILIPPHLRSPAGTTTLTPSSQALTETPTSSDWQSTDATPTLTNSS

[9] = molecular target: Glycogen synthase kinase-3 alpha (Homo sapiens) (UniProt P49840); settings: at 1 µM
[10] = molecular target: Glycogen synthase kinase-3 beta (Homo sapiens) (UniProt P49841); settings: at 0.1 µM;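 also: values are mean percent inhibition of GSK3B activity, from the GSK Published Kinase Inhibitor Set (PKIS) screening dataset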
Glycogen synthase kinase-3 beta (Homo sapiens), sequence (P49841 whole entry, looked up): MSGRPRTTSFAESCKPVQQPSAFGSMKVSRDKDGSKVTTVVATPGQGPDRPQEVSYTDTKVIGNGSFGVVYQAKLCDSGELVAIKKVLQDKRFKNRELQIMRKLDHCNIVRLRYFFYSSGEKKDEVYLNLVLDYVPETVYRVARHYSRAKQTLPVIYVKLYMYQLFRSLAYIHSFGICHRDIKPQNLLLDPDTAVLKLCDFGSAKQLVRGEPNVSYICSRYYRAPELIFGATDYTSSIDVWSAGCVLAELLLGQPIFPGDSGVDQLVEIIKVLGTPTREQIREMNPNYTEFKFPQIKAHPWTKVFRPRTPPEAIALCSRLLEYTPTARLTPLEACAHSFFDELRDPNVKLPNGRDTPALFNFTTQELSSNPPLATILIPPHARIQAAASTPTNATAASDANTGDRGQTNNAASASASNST

Dual specificity protein kinase CLK3 (Homo sapiens), sequence (P49761 whole entry, looked up): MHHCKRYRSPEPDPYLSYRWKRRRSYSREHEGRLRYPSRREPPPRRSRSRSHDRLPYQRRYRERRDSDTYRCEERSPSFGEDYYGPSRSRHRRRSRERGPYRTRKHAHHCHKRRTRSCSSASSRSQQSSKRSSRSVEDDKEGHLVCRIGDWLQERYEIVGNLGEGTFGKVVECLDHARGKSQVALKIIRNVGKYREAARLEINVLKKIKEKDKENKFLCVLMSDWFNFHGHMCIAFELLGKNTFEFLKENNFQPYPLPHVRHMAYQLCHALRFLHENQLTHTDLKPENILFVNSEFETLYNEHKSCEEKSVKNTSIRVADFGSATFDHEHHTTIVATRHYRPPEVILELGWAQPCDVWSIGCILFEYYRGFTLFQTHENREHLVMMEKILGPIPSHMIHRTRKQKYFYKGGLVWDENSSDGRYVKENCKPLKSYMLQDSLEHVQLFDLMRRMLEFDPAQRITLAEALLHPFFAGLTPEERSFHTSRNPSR

| SMILES | inhibition [1] | inhibition [2] | inhibition [3] | inhibition [4] | inhibition [5] | inhibition [6] | inhibition [7] | inhibition [8] | inhibition [9] | inhibition [10] |
| --- | --- | --- | --- | --- | --- | --- | --- | --- | --- | --- |
| COC(=O)Nc1nc2cc(Oc3ccc(NC(=O)Nc4ccccc4)cc3)ccc2[nH]1 | 2% | 0.64% | 2.92% | -0.93% | 1.92% | 0.59% | 0.89% | 4.23% | 8.26% | 3.5% |
| Cc1cc(O)cc(C)c1/C=C/c1cncc(C(N)=O)c1 | 3.45% | 2.36% | 6.61% | 0.87% | 2.81% | 1.62% | 3.99% | 1.54% | 4.08% | 1.76% |
| CNC(=O)c1cncc(/C=C/c2ccccc2C)c1 | 2.09% | 1.38% | 1.83% | 0.2% | 0.92% | 1.99% | 3.1% | 5.39% | 12.3% | 5.07% |
| c1cnn2ncc(-c3ccnc(NCCCN4CCOCC4)n3)c2c1 | 0.72% | 6.3% | 33.9% | 6.84% | 40.3% | 1.99% | 5.39% | 2.46% | 13.1% | 1.44% |
| CC1=C(C(=O)Nc2ccc3[nH]nc(C)c3c2)C(c2ccc(C(F)(F)F)cc2)CC(=O)N1 (stereo not given) | 14.1% | 2.93% | 7.46% | 1.73% | 4.23% | 2.28% | 3.97% | 6.5% | 10.8% | 6.08% |
| NS(=O)(=O)c1ccc(N/N=C2\C(=O)Nc3cccc(CCc4ccncc4)c32)cc1 | 1.36% | 1.69% | 4.28% | 1.6% | 6.1% | -0.67% | -1.25% | 49.5% | 68% | 34.1% |
| CS(=O)(=O)Nc1ccc(-c2ccc3c(NC(=O)C4CC4)n[nH]c3c2)cc1 | 4.08% | 1.29% | 6.04% | -0.26% | 2.94% | 2.37% | 2.73% | 2.08% | 7.33% | 1.51% |
| COc1cc2c(cc1Nc1nc(Nc3cccc(F)c3C(N)=O)c3cc[nH]c3n1)N(C(=O)CN1CCN(C(C)C)CC1)CC2 | 1.39% | 1.82% | 10.2% | 3.8% | 9.06% | 2.66% | 5.93% | 1.62% | 2.06% | 0.46% |
| OCCCNc1nccc(-c2c(-c3ccc(F)cc3)nn3cc(C(F)(F)F)ccc23)n1 | 0.7% | 1.47% | 6.36% | 1.89% | 3.86% | 2.33% | 3.97% | 7.04% | 18.2% | 8.01% |
| NS(=O)(=O)c1ccc(N/N=C2\C(=O)Nc3ccc(C(=O)NCc4ccncc4)cc32)cc1 | 3.91% | 2.11% | 9.79% | 1.01% | 11.3% | 2.69% | 8.09% | 35.3% | 75.7% | 38.4% |
| O=C(O[C@H]1CN[C@H](C#Cc2cc3ncnc(Nc4ccc5c(ccn5Cc5cc(F)ccc5F)c4)c3s2)C1)N1CCOCC1 | 1.89% | 2.29% | 4.73% | 0.4% | -1.92% | 3.27% | 2.77% | 3.38% | 6.08% | 1.76% |
| COc1c(C(N)=O)cc(-c2ccc(Cl)cc2)cc1-c1ccc(S(N)(=O)=O)cc1 | 0.31% | 3.11% | 4.97% | -0.92% | -0.01% | 3.75% | 8.4% | 1.76% | 2.57% | 0.69% |
| CCS(=O)(=O)c1ccc(OC)c(Nc2ncc(-c3cccc(C(C)=O)c3)o2)c1 | 5.96% | 6.12% | 35.4% | 4.09% | 33.2% | 2.2% | 5.6% | 3.75% | 11.3% | 4.38% |
| O=C(O[C@H]1CN[C@H](C#Cc2cc3ncnc(Nc4ccc5c(cnn5Cc5ccccc5)c4)c3s2)C1)N1CCOCC1 | -0.49% | -4.04% | -3.74% | -1.09% | -0.85% | -0.74% | -3.59% | 1.95% | 3.19% | 1.44% |
| COc1ccc(-c2nn3ncccc3c2-c2ccnc(Nc3ccc(F)c(F)c3)n2)cc1 | 3.23% | 2.77% | 4.84% | -0.82% | 1.01% | 2.83% | 3.6% | 3.2% | 4.32% | 3.16% |
| Fc1ccc(Nc2nccc(-c3c(-c4ccc(C(F)(F)F)cc4)nn4ncccc34)n2)cc1F | 4.71% | 2.73% | 5.39% | 1.21% | 2.44% | 2.31% | 3.44% | 2.05% | 4.32% | 1.37% |

| SMILES | inhibition [1] | inhibition [2] | inhibition [3] | inhibition [4] | inhibition [5] | inhibition [6] | inhibition [7] | inhibition [8] | inhibition [9] | inhibition [10] |
| --- | --- | --- | --- | --- | --- | --- | --- | --- | --- | --- |
| CCOc1ccc2c(-c3ccnc(Nc4cc(OC)cc(C(F)(F)F)c4)n3)cnn2n1 | 21.8% | 5.33% | 21.6% | 8.29% | 38.8% | 1.12% | 5.62% | 9.42% | 30.3% | 9.12% |
| COC(=O)Nc1nc2ccc(Oc3ccc(NC(=O)Nc4cc(C(F)(F)F)ccc4F)cc3)cc2s1 | 0.05% | 0.96% | 2.5% | 1.09% | 2.02% | -0.29% | 0.21% | 0.71% | 4.01% | -0.46% |
| c1ccc(-c2n[nH]cc2-c2ccnc(-c3ccc(OCCn4ccnc4)cc3)c2)nc1 | 0.82% | 3.79% | 5.07% | 0.31% | 0.62% | -0.06% | 0.1% | 1.15% | 3.28% | 1.16% |
| NC(=O)c1ccc2c(-c3ccnc(NCCCO)n3)c(-c3ccc(F)cc3)nn2c1 | 2.71% | 7.25% | 8.12% | 5.14% | 5.25% | 3.28% | 5.26% | 3.74% | 19.6% | 7.03% |
| O=C(O[C@H]1CN[C@H](C#Cc2cc3ncnc(Nc4ccc(OCc5cccc(F)c5)c(Cl)c4)c3s2)C1)N1CCOCC1 | 2.04% | 2.71% | 6.81% | -1.11% | -0.95% | 3.84% | 3.68% | 3.45% | 4.35% | 2.75% |
| FC(F)(F)CNc1nccc(-c2cnn3ncccc23)n1 | 2.91% | 14.6% | 60.1% | 16.1% | 59% | 2.04% | 14.3% | 3.64% | 7.01% | 2.33% |
| CCS(=O)(=O)c1ccc(OC)c(Nc2ncc(-c3cccc(F)c3)o2)c1 | 12.1% | 4.83% | 26% | 0.76% | 12.2% | 5.21% | 13.7% | 2.67% | 5.61% | 2.72% |
| CCCNc1cccc(-n2ncc3c(N/N=C/c4ccncc4)ncnc32)c1 | 9.87% | 1.44% | 20.6% | 0.57% | 9.45% | 2.85% | 14.2% | 31.9% | 71.8% | 24% |
| COc1ccc(Nc2ncc(-c3ccccc3)o2)cc1OC | 5.65% | 8.15% | 12% | 9% | 10.9% | 0.67% | 2.48% | 8.4% | 38.4% | 7.94% |
| Cc1nnc(-c2cccc(-c3ccc(C(=O)NCC4CC4)cc3)c2)o1 | 2.8% | 3% | 6.39% | 0.21% | 1.06% | 3.15% | 5.04% | 4.33% | 14.8% | 3.05% |
| COc1cc(N2CCN(C(C)C)CC2)ccc1Nc1nc(Nc2cccc3ncccc23)c2cc[nH]c2n1 | 1.89% | 0.19% | 5.87% | 1.41% | 7.46% | -1.54% | -1.74% | 0.06% | 3.49% | 0.31% |
| Fc1cccc(COc2ccc(Nc3ncncc3C#Cc3ccccc3)cc2Cl)c1 | 2.05% | 2.88% | 5.18% | 0.4% | 1.45% | 3.74% | 4.05% | 3.26% | 4.91% | 2.3% |
| CC1(C)CC(n2cnc(-c3ccc(F)cc3)c2-c2ccnc(N)n2)CC(C)(C)N1 | 1.38% | 1.54% | 5.47% | 0.78% | 1.31% | 0.23% | -0.37% | 1.97% | 5.81% | 1.6% |
| COc1cc(N2CCN(C(C)C)CC2)ccc1Nc1nc(Nc2cccc(F)c2C(=O)O)c2cc[nH]c2n1 | 7.82% | 5.55% | 23% | 5.54% | 32.6% | 2.88% | 4.2% | 5% | 6.33% | 3.95% |
| CN1CCC(n2cnc(-c3ccc(F)cc3)c2-c2ccnc(NCCO)n2)CC1 | 3.15% | 3.36% | 3.78% | -0.1% | 1.43% | 2.57% | 3.9% | 3.17% | 5.09% | 3.17% |
